Source: PubChem BioAssay
Rab9 prom act: activates the Rab9 promoter; Huh7 Rab9 promoter-luciferase reporter, luminescence, 24 h; Potency, µM (top dose mostly 9.22 µM), for the others: at the highest dose activation, negative = inhibition, hits mostly activators; 320,000 compounds, 2.8% hits; AID 485297; further: % of control where 0% means no effect; nearly all actives have a fitted effect of over 60% in size
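Luminescence read-out: Huh7 cells stably expressing Rab9-luciferase, treated 24 h with compound at 37 °C, then lysed with luciferase reagent for 10 min at ambient before reading.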
SMN2 splice up: increases expression of the SMN2 splice variant. HEK293 SMN2-luciferase splicing reporter, luminescence, 30-36 h. Potency, µM (titrated, usually from 46.1 µM), for the others: at the top dose activity change, positive = activation, usual class: activators. 210,000 compounds, 2.8% hits; further: % of control where 0% means no effect; nearly all actives have a fitted effect of over 55% in size
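qHTS luciferase splicing reporter: luminescence rises when SMN2 exon 7 is included in transfected HEK293 cells. Compound exposure lasted 30-36 h at 37C, with 4.5 mM final sodium butyrate as control, followed by a ONE-Glo read.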
ELG1 genotoxic: genotoxicity induction in ELG1-luciferase HEK293T cells. HEK293T ELG1-luciferase reporter, luminescence, 16 h. Potency, µM (doses to about 46 µM), without a hit: top-dose activity change, positive = activation, hits mostly activators. 330,000 compounds, 1.3% hits. AID 504466; further: % of control where 0% means no effect; nearly all actives have a fitted effect of over 60% in size
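HEK293T cells expressing luciferase-tagged ELG1 were exposed to compound or DMSO vehicle for 16 hr at 37 °C and 5% CO2. Luciferase activity was then measured with ONE-Glo after 30 min at room temperature.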
NPC1 promoter act: activates the NPC1 promoter; Huh7 NPC1 promoter luciferase reporter, 24 h; Potency, µM (doses to about 9.22 µM), for the others: top-dose activation, most hits filed as activators; 320,000 compounds, 2.4% hits; further: % of control where 0% means no effect; nearly all actives have a fitted effect of over 60% in size
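Luciferase expression driven by the NPC1 promoter was measured in stably transfected Huh7 cells after a 24 h compound incubation, using a luciferase reagent and a luminescence read.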
FLuc counter: firefly luciferase modulation, counter-screen for miR-21 project; purified FLuc, Km substrates, luminescence inhibition; 360,000 compounds, 6.9% hits; Potency, µM (titrated, usually from 57.5 µM), for inactives: at the highest dose activity change, negative = inhibition, most hits filed as inhibitors;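 further: plate controls were vehicle for no effect and reference inhibitor for full effect; nearly all actives have a fitted effect of over 55% in size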
Target sequence (P08659 whole entry, looked up): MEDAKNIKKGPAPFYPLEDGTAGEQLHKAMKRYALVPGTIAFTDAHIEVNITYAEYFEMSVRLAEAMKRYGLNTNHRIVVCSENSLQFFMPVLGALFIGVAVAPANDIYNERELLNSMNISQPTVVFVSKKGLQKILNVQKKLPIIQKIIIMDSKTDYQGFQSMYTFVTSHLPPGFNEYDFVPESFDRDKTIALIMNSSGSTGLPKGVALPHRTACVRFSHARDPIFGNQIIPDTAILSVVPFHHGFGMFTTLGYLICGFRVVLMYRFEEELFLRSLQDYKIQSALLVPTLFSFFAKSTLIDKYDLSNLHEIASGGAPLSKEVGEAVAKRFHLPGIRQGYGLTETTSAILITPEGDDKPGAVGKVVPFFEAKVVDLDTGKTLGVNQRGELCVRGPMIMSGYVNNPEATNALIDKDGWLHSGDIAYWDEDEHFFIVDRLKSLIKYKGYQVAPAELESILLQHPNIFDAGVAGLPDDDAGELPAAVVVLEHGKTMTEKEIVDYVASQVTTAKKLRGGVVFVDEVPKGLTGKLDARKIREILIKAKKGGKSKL
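Purified P. pyralis luciferase (10nM final) with 10uM D-luciferin and 10uM ATP (Km levels) in 50mM Tris acetate pH 7.5, 10mM Mg acetate, 0.01% Tween-20, 0.05% BSA; qHTS 6-point titration, ~60 µM downward; luminescence read.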
* hit, by the source's call; u = inconclusive; x = no result shown; [ ] = another dose, or the depositor's remark. Hits are enriched below; roughly 7.5% of the tested compounds scored in any of these assays. The call rests on the fitted dose curve; in most records, active means well fitted curve in the direction sought with a large enough effect; inconclusive means small, poorly fitted or top-dose-only effect, or another doubt; inactive means no such curve, though single readings can be large; an effect the other way counts as inactive or inconclusive. Potency means the concentration at half of the fitted maximal effect.

SMILES	Rab9 prom act	SMN2 splice up	ELG1 genotoxic	NPC1 promoter act	FLuc counter
CCCCS(=O)(=O)N1CCC(C(=O)Oc2ccc(Cl)cc2)CC1	-1%	x	4%	-3%	0%
COc1ccc(/C=N/Nc2ccccn2)cc1O	u	x	u	u	6.7µM*
O=C(Nc1ccsc1C(=O)O)c1cccc(Oc2ccccc2)c1	0.89µM*	x	u	1.8µM*	0.76µM*
COc1ccccc1C1Nc2c(sc3nc(C)cc(C)c23)C(=O)N1c1ccccc1 (stereo not given)	x	13µM*	x	x	u
Cc1cccc(OCC(=O)Nc2cccc(OCc3cc(=O)n4cccc(C)c4n3)c2)c1	x	x	x	x	-11%
Oc1cccc2ccc(/C=C/c3ccccc3Br)nc12	u	x	u	3.5µM*	3.4µM*
O=c1[nH]c(N/N=C\c2ccc(F)cc2)nc2ccccc12	1.3µM*	10µM*	u	u	4.8µM*
O=C(Nc1nnc(S(=O)(=O)N2CCN(c3ccc(F)cc3)CC2)s1)c1ccccc1	u	x	9%	u	u
Cc1cccc(N(C)C(=O)CSc2nc3ncccc3o2)c1	x	x	x	x	-1%
O=C(Nc1cccc(Cl)c1)c1cc2c(=O)[nH]c3ccccc3c2s1	x	8%	x	x	u
O=C(CCS(=O)(=O)c1ccc(Br)cc1)N1CCN(c2ccccc2)CC1	-3%	5%	-1%	-1%	1%
NC(=O)C1CCN(C(=O)CSc2nc3ccccc3[nH]2)CC1	3%	1%	0%	1%	6%
COC(=O)c1ccc(NC(=O)c2ccc(C)cc2)o1	24%	4%	2%	15%	19µM*
CN1C(=O)/C(=C/C=C2\SCCN2C)SC1=S	3.2µM*	2.5µM*	u	2.5µM*	1.9µM*
Cc1ccc(-c2nc(Nc3ccccc3)n[nH]2)cc1	0.71µM*	3.5µM*	0.65µM*	0.89µM*	1.7µM*
CONC(=O)C1CCN(C(=O)OCc2ccccc2)CC1	u	7.9µM*	5%	u	-16%
Cc1cc(O)ccc1Nc1nc(-c2cccs2)cs1	u	u	3.3µM*	u	0.54µM*
COc1ccc(Cc2nc3c4cnn(-c5ccccc5Br)c4ncn3n2)cc1	x	6%	x	x	-4%
COc1cc(NC(=O)c2ccc(C)cc2)c(OC)cc1NC(=O)CN1CCOCC1	-7%	1%	-7%	21%	19µM*
CC(=O)c1c(C)[nH]c(C(=O)CN2CCN(S(=O)(=O)c3ccccc3F)CC2)c1C	x	x	-3%	x	x
Cc1ccc(C(=O)N/N=C\c2ccc3c(c2)OCO3)cn1	3%	x	6%	1%	17µM*
Cc1ccc2[nH]cc(CCNC(=O)Nc3ccccc3)c2c1	-3%	-36%	-3%	1%	0%
COc1cccc(C(=O)NCc2ccc3c(c2)OCO3)c1OC	0%	x	3%	-2%	-2%
CCOc1ccc(C(=O)Nc2ccccc2-c2ccccc2)cc1Cl	2%	-15%	0%	-3%	-2%
O=C(Cc1ccc(-c2ccccc2)cc1)OCC(=O)N1CCCC1=O	17%	1%	0%	-1%	21µM*
SMILES	Rab9 prom act	SMN2 splice up	ELG1 genotoxic	NPC1 promoter act	FLuc counter
Cc1ccc(Cl)cc1-n1c(CCC(=O)O)ccc1-c1cccs1	x	-5%	x	x	u
Nc1nc(-c2ccc3c(c2)CCCC3)cs1	2.8µM*	11µM*	u	2.2µM*	2.1µM*
O=C(Oc1ccc(C(=S)N2CCCCC2)cc1)c1ccccc1F	-1%	-3%	-2%	1%	u
CC1(C)CC(=O)C(N=Nc2ccc(Br)cc2)=C(O)C1	15%	x	10µM*	-2%	3.4µM*
COc1cccc(C(=O)OCC(=O)NCCNC(=O)COC(=O)c2cccc(OC)c2OC)c1OC	0%	x	-1%	0%	-1%
CCOc1ccc(-c2cc(NC(=O)Nc3ccccc3Cl)c(C(=O)OC)s2)cc1	x	29%	x	x	8.5µM*
COC(=O)c1cccnc1Oc1ccccc1	-15%	x	-1%	-1%	-7%
COc1ccc(/C=N/NC(=O)c2ccc(Br)cc2)c(OC)c1	-2%	29%	7%	-3%	15µM*
COc1ccc(NC(=O)c2cccc(OC(F)F)c2)cc1Cl	2.2µM*	u	5.8µM*	3.5µM*	11µM*
COc1cc(/C=C/C(=O)c2ccc(NS(=O)(=O)c3ccc(C)cc3)cc2)cc(OC)c1O	-5%	-100%	-9%	-4%	-3%
Cc1ccc(N/C=C/c2onc(C)c2[N+](=O)[O-])cc1	0.63µM*	x	1.3µM*	2.5µM*	0.6µM*
O=C(CSc1nnc(SCc2cccc3ccccc23)s1)N/N=C/c1c[nH]c2ccccc12	-1%	-26%	-6%	0%	u
COc1ccccc1OCc1nnc(SCC(=O)Nc2ccc(N3CCOCC3)cc2)n1C	16%	x	1%	4%	12µM*
Cn1cnnc1SCC(=O)Nc1ncc(C(F)(F)F)cc1Cl	-11%	12%	-1%	-7%	-6%
O=C(/C=C/Sc1ccccc1)c1ccc(Cl)cc1	2%	8%	u	4%	1.1µM*
Cc1ccc(C(=O)C[n+]2ccccc2)cc1	-4%	x	-1%	0%	-1%
CC1CCC(NC(=O)c2cc3ccccc3cc2O)CC1 (stereo not given)	2.2µM*	x	13%	u	5.4µM*
CCc1c(C)nc2[nH]nc(-c3ccccc3C)n2c1=O	0%	20%	2%	1%	u
COc1ccccc1C(=O)Nc1ccc(N2CCN(C(C)=O)CC2)cc1	2%	-11%	2%	0%	u
C/C(=N\NC(=O)c1cccc(C)c1)c1cccc(NC(=O)c2ccco2)c1	-5%	4%	3%	1%	15µM*
Cc1ccc(C2=C/C(=C/c3cccnc3)C(=O)O2)c(C)c1	1%	9%	1%	-3%	6µM*
Cc1ccc(C)c(NC(=O)C(=O)NCC2CCCN2S(=O)(=O)c2cccs2)c1 (stereo not given)	-1%	x	-4%	2%	1%
O=C(NCCc1ccccn1)c1ccc2nc(Cc3ccccc3F)oc2c1	2µM*	x	4.6µM*	2.8µM*	11µM*
CCCn1c(=S)[nH]c2sc3c(c2c1=O)CCCC3	2%	x	-16%	0%	15µM*
O=C(c1ccc(Cl)cc1)c1cnc2ccccn12	2.5µM*	9%	12µM*	3.2µM*	9.5µM*
NNc1ccc(Cl)c(C(=O)O)c1	1.3µM*	x	u	1.3µM*	12µM*
O=[N+]([O-])c1nn(-c2ccc3c(c2)OCCO3)n(O)c1=NCc1ccccc1Cl	u	13µM*	u	u	6µM*
CC(=O)Nc1ccccc1OCC(=O)c1cc(C)n(Cc2cccs2)c1C	-22%	-109%	10µM*	-17%	u
